Compounds without any hit were thinned out: in the full panel of roughly 79,000, 15% have a hit. Active and inactive are the calls of the source. Rule as the data show it: active = growth inhibition above about 70%; inactive = the rest.
How the values were obtained:
[1] = NCI Yeast Anticancer Drug Screen. Data for the rad52 strain (AID 147);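 also: 0% = growth of vehicle-treated control cultures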; conditions: S. cerevisiae rad52 mutant growth inhibition, stronger effect = higher value
Procedure, shortened: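 Measured: yeast growth inhibition. System: strain with a defined DNA damage repair alteration. Reference: vehicle-treated control cultures.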

[2] = NCI Yeast Anticancer Drug Screen. Data for the wt1 strain (AID 149);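 also: 0% = growth of vehicle-treated wt1 cultures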; conditions: S. cerevisiae wt1 strain (SPY 50644) growth inhibition, stronger effect = higher value
Procedure, shortened: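 wt1 strain grown with compound or vehicle; inhibition taken from the growth difference.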

[3] = NCI Yeast Anticancer Drug Screen. Data for the rad50EPP+ strain (AID 151);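 also: 0% = growth of vehicle-treated control cultures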; conditions: S. cerevisiae rad50 mutant strain, stronger effect = higher value
Procedure, shortened: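 One strain with a rad50 alteration (rad50EPP+) was compound-treated, its growth then compared to that of vehicle controls.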

[4] = NCI Yeast Anticancer Drug Screen. Data for the mgt1 strain (AID 153); conditions: S. cerevisiae mgt1 mutant growth inhibition, stronger effect = higher value
Procedure, shortened: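 After exposure of the mgt1 yeast mutant to compound, growth was measured and reported as inhibition compared with vehicle controls.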

[5] = NCI Yeast Anticancer Drug Screen. Data for the rad50 strain (AID 155);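 also: 0% = growth of vehicle-only cultures of the same strain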; conditions: S. cerevisiae rad50 strain growth inhibition, stronger effect = higher value
Procedure, shortened: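 DNA repair mutant yeast, compound exposure, growth read-out; inhibition is taken relative to vehicle.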

[6] = NCI Yeast Anticancer Drug Screen. Data for the mec2-1 strain (AID 157); conditions: S. cerevisiae mec2-1 strain, stronger effect = higher value
Procedure, shortened: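 Test agents were screened against the mec2-1 yeast strain, with defined DNA repair or cell cycle alteration. Growth was scored as inhibition against vehicle-only controls.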

[7] = NCI Yeast Anticancer Drug Screen. Data for the rad14 strain (AID 159);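 also: 0% = growth of vehicle-treated control cultures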; conditions: S. cerevisiae rad14 strain growth inhibition, stronger effect = higher value
Procedure, shortened: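 DNA repair-defective yeast, compound-exposed; % growth inhibition derived by comparison with vehicle-treated controls.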

[8] = NCI Yeast Anticancer Drug Screen. Data for the sgs1 mgt1 strain (AID 161);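 also: 0% = growth of cultures given vehicle only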; conditions: S. cerevisiae sgs1 mgt1 strain, stronger effect = higher value
Procedure, shortened: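 Mutant yeast exposed to compound; growth scored against vehicle-only wells.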

[9] = NCI Yeast Anticancer Drug Screen. Data for the CLN2oe strain (AID 163);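 also: 0% = growth of vehicle-only control cultures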; conditions: S. cerevisiae CLN2oe strain, stronger effect = higher value
Procedure, shortened: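 Here, growth inhibition in a cell-cycle-altered yeast strain after compound exposure was quantified against vehicle control growth.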

[10] = NCI Yeast Anticancer Drug Screen. Data for the cln2 rad14 strain (AID 165);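 also: 0% = growth equal to vehicle treated cultures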; conditions: S. cerevisiae cln2 rad14 strain, stronger effect = higher value
Procedure, shortened: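 Growth of compound-exposed yeast (cln2 rad14 genotype) measured and expressed as inhibition relative to vehicle.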

[11] = NCI Yeast Anticancer Drug Screen. Data for the bub3 strain (AID 167); conditions: S. cerevisiae bub3 mutant strain, stronger effect = higher value
Procedure, shortened: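 In this screen, a yeast mutant lacking normal mitotic checkpoint function is challenged with compound. Relative growth versus vehicle gives the inhibition value.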

[12] = NCI Yeast Anticancer Drug Screen. Data for the mlh1 strain (AID 171);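 also: 0% = growth of vehicle-treated control cultures of the same strain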; conditions: S. cerevisiae mlh1 strain growth inhibition, stronger effect = higher value
Procedure, shortened: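 Here the genetically defined yeast mutant is grown with each compound, and the extent to which its growth falls below that of vehicle-exposed cells is reported.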

[13] = NCI Yeast Anticancer Drug Screen. Data for the sgs1 strain (AID 173);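 also: 0% = growth of vehicle-only control cultures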; conditions: S. cerevisiae sgs1 mutant, stronger effect = higher value
Procedure, shortened: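 Relative growth inhibition, referenced to vehicle, was determined in a yeast strain with a defined alteration affecting DNA damage repair or cell cycle control after compound exposure.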

[14] = NCI Yeast Anticancer Drug Screen. Data for the rad18 strain (AID 177); conditions: S. cerevisiae rad18 mutant growth inhibition, stronger effect = higher value
Procedure, shortened: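 Screen uses a yeast strain with a defined lesion in DNA damage repair; compound effect is read as loss of growth compared to untreated vehicle cultures.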

[15] = NCI Yeast Anticancer Drug Screen. Data for the wt2 strain (AID 169);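 also: 0% = growth of vehicle-treated yeast cultures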; conditions: S. cerevisiae wt2 strain growth inhibition, stronger effect = higher value
Procedure, shortened: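 Genetically defined yeast strains from a DNA-repair/cell-cycle panel were used. Compound-exposed yeast growth was measured, and the inhibition was calculated relative to vehicle treatment.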

[16] = NCI Yeast Anticancer Drug Screen. Data for the mlh1 rad18 strain (AID 175); conditions: S. cerevisiae mlh1 rad18 strain growth inhibition, stronger effect = higher value
Procedure, shortened: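 In this whole-cell yeast screen, a strain with altered DNA damage repair is challenged with compound, and its growth is measured against matched vehicle-treated controls.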

[17] = at 5.0 µM (retest, dose inferred, filed as 0.5)
[18] = at 50.0 µM (retest, dose inferred, filed as 5.0)

Measured: growth inhibition

COc1ccc(/C=C/c2sc3ccccc3[n+]2CCCCI)cc1OC
active: [1]; at 100.0 µM 94% | [2]; at 100.0 µM 89% | [4]; at 33.0 µM 76% | [4]; at 100.0 µM 98% | [5]; at 50.0 µM 74.9% | [5]; at 100.0 µM 93% | [6]; at 50.0 µM 81.4% | [6]; at 100.0 µM 95% | [7]; at 33.0 µM 84% | [7]; at 100.0 µM 98% | [8]; at 50.0 µM 95.2% | [11]; [18] 97% | [11]; at 50.0 µM 91.8% | [11]; at 100.0 µM 85% | [12]; at 100.0 µM 97% | [13]; at 33.0 µM 84% | [13]; at 100.0 µM 97% | [14]; at 33.0 µM 86% | [14]; at 100.0 µM 96%
inactive: [1]; at 1.2 µM -8% | [1]; at 3.7 µM 1% | [1]; at 11.0 µM -2% | [1]; at 33.0 µM 55% | [2]; at 1.2 µM -84% | [2]; at 3.7 µM -3% | [2]; at 11.0 µM -6% | [2]; at 33.0 µM 33% | [3]; at 1.2 µM -5% | [3]; at 3.7 µM -2% | [3]; at 11.0 µM -4% | [3]; at 33.0 µM 0% | [3]; at 100.0 µM -3% | [4]; at 1.2 µM 0% | [4]; at 3.7 µM -1% | [4]; at 11.0 µM -4% | [5]; at 1.2 µM -2% | [5]; at 3.7 µM -3% | [5]; [17] -11% | [5]; at 11.0 µM -7% | [5]; at 33.0 µM 48% | [5]; [18] 20% | [6]; at 1.2 µM -6% | [6]; at 3.7 µM -6% | [6]; [17] -16% | [6]; at 11.0 µM -11% | [6]; at 33.0 µM 64% | [6]; [18] 56% | [7]; at 1.2 µM -2% | [7]; at 3.7 µM -3% | [7]; at 11.0 µM -7% | [8]; [17] -9% | [8]; [18] 29% | [9]; at 1.2 µM -7% | [9]; at 3.7 µM -7% | [9]; at 11.0 µM -8% | [9]; at 33.0 µM -10% | [9]; at 100.0 µM 68% | [10]; [17] 36% | [10]; [18] 54% | [10]; at 50.0 µM 29.6% | [11]; at 1.2 µM -4% | [11]; at 3.7 µM -8% | [11]; [17] 0% | [11]; at 11.0 µM -2% | [11]; at 33.0 µM 1% | [12]; at 1.2 µM -2% | [12]; at 3.7 µM -4% | [12]; at 11.0 µM -6% | [12]; at 33.0 µM 66% | [13]; at 1.2 µM 1% | [13]; at 3.7 µM 4% | [13]; at 11.0 µM -2% | [14]; at 1.2 µM -3% | [14]; at 3.7 µM 0% | [14]; at 11.0 µM 9%

CC(C)(CCCCC(C)(C)[N+](C)(C)C)[N+](C)(C)C
inactive: [1]; at 1.2 µM -4% | [1]; at 3.7 µM -6% | [1]; at 11.0 µM -5% | [1]; at 33.0 µM -10% | [1]; at 100.0 µM -1% | [2]; at 1.2 µM -2% | [2]; at 3.7 µM 0% | [2]; at 11.0 µM -1% | [2]; at 33.0 µM -1% | [2]; at 100.0 µM 1% | [3]; at 1.2 µM -3% | [3]; at 3.7 µM -4% | [3]; at 11.0 µM 0% | [3]; at 33.0 µM -1% | [3]; at 100.0 µM -2% | [4]; at 1.2 µM -4% | [4]; at 3.7 µM -3% | [4]; at 11.0 µM -4% | [4]; at 33.0 µM -16% | [4]; at 100.0 µM -2% | [5]; at 1.2 µM -10% | [5]; at 3.7 µM -18% | [5]; [17] 4% | [5]; at 11.0 µM -25% | [5]; at 33.0 µM -4% | [5]; [18] 54% | [5]; at 100.0 µM -2% | [6]; at 1.2 µM 0% | [6]; at 3.7 µM 1% | [6]; [17] 21% | [6]; at 11.0 µM 0% | [6]; at 33.0 µM 1% | [6]; [18] 42% | [6]; at 100.0 µM -1% | [7]; at 1.2 µM -2% | [7]; at 3.7 µM -2% | [7]; at 11.0 µM -4% | [7]; at 33.0 µM -4% | [7]; at 100.0 µM -2% | [8]; [17] 0% | [8]; [18] 31% | [9]; at 1.2 µM -4% | [9]; at 3.7 µM -2% | [9]; at 11.0 µM 2% | [9]; at 33.0 µM -3% | [9]; at 100.0 µM -1% | [10]; [17] 44% | [10]; [18] 52% | [11]; at 1.2 µM -1% | [11]; at 3.7 µM 0% | [11]; [17] -1% | [11]; at 11.0 µM -1% | [11]; at 33.0 µM 0% | [11]; at 100.0 µM 0% | [15]; at 1.2 µM -2% | [15]; at 3.7 µM -2% | [15]; at 11.0 µM -5% | [15]; at 33.0 µM -5% | [15]; at 100.0 µM -1% | [13]; at 1.2 µM -1% | [13]; at 3.7 µM 1% | [13]; at 11.0 µM -2% | [13]; at 33.0 µM 0% | [13]; at 100.0 µM 0% | [16]; [17] 10% | [16]; [18] 35% | [14]; at 1.2 µM -4% | [14]; at 3.7 µM 0% | [14]; at 11.0 µM -2% | [14]; at 33.0 µM -3% | [14]; at 100.0 µM -3%
active: [5]; at 50.0 µM 85.2% | [6]; at 50.0 µM 88.5% | [8]; at 50.0 µM 89.1% | [10]; at 50.0 µM 87.2% | [11]; [18] 98% | [11]; at 50.0 µM 85.5% | [16]; at 50.0 µM 91.5%

NC(=O)c1c([N+](=O)[O-])cc(C(F)(F)F)cc1[N+](=O)[O-]
inactive: [1]; at 1.2 µM 2% | [1]; at 3.7 µM 1% | [1]; at 11.0 µM 3% | [1]; at 33.0 µM 6% | [1]; at 100.0 µM 7% | [2]; at 1.2 µM 0% | [2]; at 3.7 µM 0% | [2]; at 11.0 µM 0% | [2]; at 33.0 µM 2% | [2]; at 100.0 µM 2% | [3]; at 1.2 µM 1% | [3]; at 3.7 µM 5% | [3]; at 11.0 µM 7% | [3]; at 33.0 µM 16% | [3]; at 100.0 µM 40% | [4]; at 1.2 µM 3% | [4]; at 3.7 µM 5% | [4]; at 11.0 µM 4% | [4]; at 33.0 µM 6% | [4]; at 100.0 µM 6% | [5]; at 1.2 µM -1% | [5]; at 3.7 µM 0% | [5]; [17] -6% | [5]; at 11.0 µM -1% | [5]; at 33.0 µM 3% | [5]; [18] -4% | [5]; at 100.0 µM 11% | [6]; at 1.2 µM 0% | [6]; at 3.7 µM 0% | [6]; [17] 18% | [6]; at 11.0 µM 0% | [6]; at 33.0 µM 3% | [6]; [18] 3% | [6]; at 100.0 µM 10% | [7]; at 1.2 µM 2% | [7]; at 3.7 µM 0% | [7]; at 11.0 µM 0% | [7]; at 33.0 µM 0% | [7]; at 100.0 µM 1% | [8]; [17] 5% | [8]; [18] 2% | [9]; at 1.2 µM 2% | [9]; at 3.7 µM -1% | [9]; at 11.0 µM -4% | [9]; at 33.0 µM -5% | [9]; at 100.0 µM -4% | [10]; [17] 8% | [10]; [18] 22% | [11]; at 1.2 µM -1% | [11]; at 3.7 µM -1% | [11]; [17] 7% | [11]; at 11.0 µM 0% | [11]; at 33.0 µM -1% | [11]; [18] 23% | [11]; at 100.0 µM 5%
active: [5]; at 50.0 µM 97.8% | [6]; at 50.0 µM 97.2% | [8]; at 50.0 µM 98.4% | [10]; at 50.0 µM 84.3% | [11]; at 50.0 µM 93.1%
